Laboratory results published in PubChem BioAssay AID720514 (Broad Institute, 2013).
About 300 (14%) of roughly 2,100 compounds were called active. Roughly 2% stayed inconclusive and do not appear here.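 The calls were made as follows: active = every replicate test run called active, with the signal falling and half-maximal concentration within twice the top valid dose; inconclusive = the replicate test runs disagree in their calls; inactive = every test run inactive, including effects in the opposite direction.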 Not all results are given here. Measured potencies and affinities stand elsewhere.

test: inhibitors of PGC1a acetylation in cells, dose response, cell-based, cherry-picked samples (AID 720514); settings: U2OS PGC1a acetylation, AlphaLISA, overnight; series mostly up to 19.5 µM; activity change, negative = inhibition: at the top concentration;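 also: 0% = neutral control wells and -100% = positive control wells; actives lower the acetylation signal so they count as inhibitors of PGC1a acetylation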

Activity change, negative = inhibition, inactive:
Cc1csc(NC(=O)CSc2nsc(SCC(=O)Nc3nc(C)cs3)c2C#N)n1 75%
CN1CCN(c2ccc(CNC(=O)c3ccc(-c4ccnn4C)c4ccoc34)cc2)CC1 66.9%
COc1cc(CN2CCCC(CO)(Cc3cccc(Cl)c3)C2)cc2c1OCO2 (stereo not given) 61.2%
CCOc1ccc(N(C)S(=O)(=O)c2cc(-c3cc(C)no3)ccc2C(C)C)cc1 144%
C[C@@H]1CN([C@@H](C)CO)C(=O)c2c(c3ccccc3n2C)-c2ccccc2CO[C@@H]1CN(C)C(=O)Nc1ccc2c(c1)OCO2 163% [at 21 µM]
COC(=O)c1cc(S(=O)(=O)N2CCN(c3ccc(C(C)=O)cc3)CC2)c[nH]1 112%
CCC(=O)N(CC)c1nc(-c2ccc(OC)cc2)cs1 58.5%
CSc1nc(NCc2ccco2)c2ccccc2n1 41.5%
Cc1ccc2oc(-c3ccc(NC(=O)c4cccnc4)cc3)nc2c1 276%
CC(C)CCNc1nc(N2CCCC2)c2c(c1C#N)CCN(C)C2 68.1% [at 10 µM]
COc1ccc(CCC(=O)NCCS(=O)(=O)N2CCN(c3ccccc3)CC2)cc1 49.9%
COc1ccccc1CN1CCCC(C(=O)N(C)Cc2ccccc2)C1 (stereo not given) 56.3% [at 10 µM]
OC(c1ccccc1)(C1CCCCC1)C(CN1CCOCC1)c1ccccc1 (stereo not given) 75.2% [at 10 µM]
CC/C(=C(\c1ccc(O)cc1)c1ccc(OCCN(C)C)cc1)c1ccccc1 137% [at 10 µM]
CCN1CCN(C(=O)c2ccc3c(=O)n(CCC4=CCCCC4)c(=O)[nH]c3c2)CC1 90.2%
O=[N+]([O-])c1ccc(N2CCN(CC3CCCCC3)CC2)cc1 41.3%
c1ccc(Cn2nnnc2C(c2cccs2)N2CCCCCC2)cc1 (stereo not given) 44.4%
COc1ccc(C(c2nnnn2C2CCCC2)N2CCC(C)CC2)c(OC)c1 (stereo not given) 74.1%
c1ccc(CN2OCC3Cn4c(nc5ccccc54)C32)cc1 (stereo not given) 31.5%
CC(C)C(c1nnnn1Cc1ccccc1)N(Cc1ccco1)Cc1cccs1 (stereo not given) 141%
COc1ccc(-n2nnnc2CNC(=O)c2ccc3ccccc3c2)cc1 48.8% [at 10 µM]
c1ccc(C(c2nnnn2Cc2cccs2)N2CCN(C3CCCC3)CC2)cc1 (stereo not given) 49.8%
COc1cccc(CN2C[C@@H]3N[C@H](C2)C3c2ccc(-c3ccccc3F)cc2)c1 (stereo not given in full) 46.1%
CCOC(=O)Cn1cnc2scc(-c3ccccc3)c2c1=O 18%
O=C(Cc1ccccc1)Nc1nc(-c2ccc(F)c(F)c2)cs1 75%
COc1ccccc1CN1C[C@@H]2N[C@H](C1)C2c1ccc(-c2ccccc2OC)cc1 (stereo not given in full) 40.7% [at 21 µM]
COc1cccc(CN2C[C@@H]3N[C@H](C2)C3c2ccc(-c3cccc(C#N)c3)cc2)c1 (stereo not given in full) 79.6%
COc1cccc(-c2ccc(C3[C@@H]4CN(Cc5ccccn5)C[C@H]3N4)cc2)c1 (stereo not given in full) 59.2%
Cc1cccc(-c2ccc(C3[C@@H]4CN(C(=O)C5CCCCC5)C[C@H]3N4)cc2)c1 (stereo not given in full) 58.1% [at 10 µM]
COc1cccc(C(=O)c2c[nH]c(C(=O)NCc3cccnc3)c2)c1 269%
CCN(CC)S(=O)(=O)c1c(Br)cc(C)cc1Br 56.1%
CCN(CC)c1ccc(N)cc1S(=O)(=O)Nc1ccccc1OC 63.3%
O=C(C(Cc1ccccc1)n1cccc1)N1CCN(c2ccccc2)CC1 (stereo not given) 156%
O=C(c1ccccc1)c1nn(-c2ccc(Cl)cc2)c(=O)cc1C(F)(F)F 57% [at 10 µM]
CCn1c(=S)[nH]c2cc(S(=O)(=O)N3CCCCC3)ccc21 144%
C[C@@H]1CN([C@H](C)CO)C(=O)c2cccc(NC(=O)c3ccc(-c4nccs4)cc3)c2O[C@@H]1CN(C)Cc1ccc(C(=O)Nc2ccccc2N)cc1 114%
CC(C)C#Cc1ccc([C@@H]2[C@H](CO)N3C(=O)CN(C(=O)NC4CCCC4)C[C@@H]23)cc1 23.8%
CC1(C)OC(C)(C)/C(=C\c2ccc(OCC(N)=O)cc2)C1=O 57% [at 10 µM]
COc1ccc(S(=O)(=O)N(Cc2ccccc2)Cc2nc(-c3ccccc3)no2)cc1 68.8%
Cc1c(OCc2ccc(C(=O)O)cc2)ccc2c(-c3ccccc3)cc(=O)oc12 43.5%
C[C@H](CO)N1C[C@H](C)[C@@H](CN(C)S(=O)(=O)c2ccccc2)OCCCC[C@H](C)Oc2ccc(NC(=O)Nc3cccc4ccccc34)cc2C1=O 48.3% [at 21 µM]
CC(C)NC(=O)Nc1ccc2c(c1)C(=O)N([C@@H](C)CO)C[C@@H](C)[C@@H](CN(C)S(=O)(=O)c1ccccc1)OCCCC[C@H](C)O2 43.1%
CC(C)NC(=O)N(C)C[C@H]1OCCCC[C@@H](C)Oc2ccc(NC(=O)Cc3ccccc3)cc2C(=O)N([C@@H](C)CO)C[C@H]1C 45.8%
C[C@@H]1CN([C@H](C)CO)C(=O)c2cc(N(C)C)ccc2O[C@@H](C)CCCCO[C@H]1CN(C)C(=O)Nc1ccccc1 69%
COCCOC(=O)N1C(=O)[C@@]2(c3ccccc31)[C@H](c1ccccc1OCCO)N1[C@H](c3ccccc3)[C@H](c3ccccc3)OC(=O)[C@H]1[C@@H]2C(=O)N1CCCCCCC1 29.6%
c1ccc(-c2c(-c3ccccc3)n(Cc3ccco3)c3ncnc(NCCCn4ccnc4)c23)cc1 228%
O=C(CSc1nc2c(sc3ccccc32)c(=O)n1CCc1ccccc1)NCc1ccco1 44.7%
C=CCn1c(SCC(=O)NC(=O)NCc2ccco2)nc2sc(CC)cc2c1=O 35.5%
CCOC(=O)c1ccc(NC(=O)Nc2ccc(F)cc2)cc1 34.3%
Cc1cc(Nc2cccc(Cl)c2)c2ccccc2n1 75.5%
CC(=O)Nc1ccc(Nc2ncnc3c2cnn3-c2ccc(C)cc2C)cc1 105%
Cc1cc(C)c(S(=O)(=O)Nc2ccccc2-c2ccccc2)c(C)c1 96.5%
COc1ccccc1-c1ccc2c(c1)O[C@@H](CN(C)Cc1ccc3c(c1)OCO3)[C@@H](C)CN([C@@H](C)CO)S2(=O)=O 65.4%
COC(=O)c1ccc(NC(=O)C23CC4CC(C2)CC(n2cnc(Cl)n2)(C4)C3)cc1 81.3%
CCOc1ccc(N2C(=O)CC(Cc3ccc(Br)cc3)C2=O)cc1 (stereo not given) 46.2%
CCOc1ccc(S(=O)(=O)N2c3ccccc3CC2C)cc1 (stereo not given) 52.3%
CCCCN=C1NC(=O)C(CC(=O)Nc2ccc(Cl)cc2)S1 (stereo not given) 77.7%
O=C(Cc1ccccc1)N1CCN(C(=O)c2cccs2)CC1 74.4%
CCN1CCN(c2cc(C)c3cc(NC(=O)c4ccc(Br)o4)ccc3n2)CC1 39.5%
CCN1CCN(c2ncc(C(=O)Nc3cc(Cl)ccc3OC)c3ccccc23)CC1 52.8% [at 10 µM]
C[C@H]1CN([C@@H](C)CO)C(=O)c2cccc(NS(=O)(=O)c3ccc(F)cc3)c2O[C@H]1CN(C)Cc1ccc(C(F)(F)F)cc1 70.5%
COc1ccc(S(=O)(=O)N(C)C[C@@H]2Oc3cc(C#CC4CC4)ccc3S(=O)(=O)N([C@@H](C)CO)C[C@@H]2C)cc1 51.9%
COc1ccc(S(=O)(=O)N(C)C[C@@H]2Oc3cc(C#CC4CC4)ccc3S(=O)(=O)N([C@H](C)CO)C[C@@H]2C)cc1 43%
CCCCC(=O)Nc1ccc(NC(=O)c2cccs2)cn1 38.6%
OCCNc1nc(N2CCCCC2)nc2ccccc12 45.5%
O=[N+]([O-])c1cc(-c2nnc(Nc3ccc(O)cc3)c3ccccc23)ccc1N1CCOCC1 90.6%
Cc1ccc(-c2nnc(Nc3ccc4c(c3)OCO4)c3ccccc23)cc1S(=O)(=O)NCCO 76.8%
Cc1ccc2c(CN(Cc3ccccc3)Cc3ccccc3)cc(=O)oc2c1 38.4%
COCCNC(=O)c1ccc(C)cc1C 24.6%
COc1ccc(S(=O)(=O)N2CC[C@@H]3[C@H](CO)Nc4ccc(-c5ccccc5F)cc4[C@@H]32)cc1 68.9% [at 21 µM]
Cc1ccc(S(=O)(=O)N(Cc2ccc(F)cc2)Cc2ccco2)cc1 84.4%
CCOc1ccc(Nc2oc(-c3ccc(Cl)cc3)nc2C#N)cc1 58% [at 10 µM]
COc1ccc(S(=O)(=O)N(C)C[C@@H]2Oc3ccc(NC(=O)CCN4CCOCC4)cc3C(=O)N([C@H](C)CO)C[C@H]2C)cc1 22.6%
COCC(=O)Nc1ccc2c(c1)OC[C@@H](C)N(CCc1ccccc1)C[C@H](C)[C@H](OC)CN(C)C2=O 51.7%
CO[C@@H]1CN(C)C(=O)c2cc(NC(=O)c3ccc4c(c3)OCO4)ccc2OC[C@@H](C)N(CC2CC2)C[C@H]1C 17.3% [at 21 µM]
COC(=O)c1c(NC(=O)COC(=O)[C@@H](NS(=O)(=O)c2ccccc2)C(C)C)sc2c1CCC2 67.1%
Cc1cc(Nc2ccccc2)cc(=O)n1C 16.7%
CCN(CC)CCOc1ccc(/C(=C(\Cl)c2ccccc2)c2ccccc2)cc1 61.5% [at 10 µM]
COc1ccc(CN(CCC(C)C)S(=O)(=O)c2ccccc2Br)cc1 127%
Nc1nnc(SCC(=O)NC2CCCCC2)n1-c1ccccc1 11.5%
O=C(NC1CCCCC1)c1cccnc1C(=O)O 37.9%
Cc1ccccc1Cn1cc(NC(=O)c2cc(-c3cccs3)on2)cn1 81%
Cc1cc2cc3c(cc2nc1SCC(=O)OC(C)C)OCCO3 60.8%
Cc1cccc(-c2ccc3[nH]c4c(c3c2)CCN2C[C@@H]([C@H](C)O)[C@@H](N(C)C(=O)NC3CCCCC3)C[C@@H]42)c1 56.9%
O=C(Nc1ccc(-c2noc(CCc3ccccc3)n2)cc1)c1cccnc1 407%
COC(=O)c1ccc2[nH]c3cccc(/C(=C/c4ccccc4)c4ccccc4)c3c2c1 55%
O=C(Nc1cnc2ccccc2c1)c1cccnc1 156% [at 5 µM]
COc1ccc(Br)cc1CNc1ccccc1 103%
CCn1c(SCC(=O)Nc2ccc(NC(=O)c3ccco3)cc2)nnc1-c1cccs1 162% [at 10 µM]
Cc1cc(C)n2c(SCC(=O)NCc3ccco3)nnc2n1 22.2%
NC(=O)Cc1ccc2c(c1)[nH]c1ccccc12 177%
Cc1ccccc1-c1ccc(C2[C@@H]3CN(S(=O)(=O)c4ccccc4C)C[C@H]2N3)cc1 (stereo not given in full) 50.7%
COc1ccccc1-c1ccc(C2[C@@H]3CN(S(=O)(=O)c4ccc(C)cc4)C[C@H]2N3)cc1 (stereo not given in full) 43.6% [at 21 µM]
O=S(=O)(c1ccc(Cl)cc1)N1[C@@H]2CNC[C@H]1C2c1ccc(-c2cccc(F)c2)cc1 (stereo not given in full) 115% [at 21 µM]
Cc1ccc(S(=O)(=O)N2C[C@@H]3N[C@H](C2)[C@@H]3c2ccc(-c3cccc(C)c3)cc2)cc1 23.7%
